Screening results (PubChem)
FadD28 FP inh – inhibitors of FadD28 bisubstrate probe binding, primary screen, biochemical, fluorescence polarization, single point; 360,000 tested, 0.22% active; Mycobacterium tuberculosis FadD28 fatty-acid-AMP ligase; inhibition, % at 12.5 µM; in the data active = inhibition above about 8.5%, passing the limit was not always enough
PriA SSB inh – inhibitors of Klebsiella pneumoniae PriA binding to SSB C-terminal tail, primary screen, biochemical, AlphaScreen; PriA–SSB C-terminal tail interaction (Klebsiella pneumoniae); AlphaScreen SSBct-PriA binding, biotinylated peptide; inhibition, % at 33 µM; 430,000 tested, 0.6% active; AID 1272365, 2023; in the data active = inhibition mostly above about 37%, no sharp cut-off; inactive = mostly below about 20%;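 also: plate controls were negative control peptide for no effect and reference peptide for full effect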
TcdB inh – TcdB glycohydrolase inhibitors, primary screen, biochemical, single point, plate reader; 350,000 tested, 0.24% active; inhibition, % at 9.99 µM; AID 652162, 2013; TcdB glycohydrolase enzymatic assay; Toxin B (Clostridioides difficile), P18177; in the data active = inhibition above about 10%
PrP 5UTR inh – inhibition of PrP 5' UTR reporter expression; 340,000 tested, 0.35% active; inhibition, % (concentration not given with the values); cell-based PrP 5' UTR mRNA reporter, plate reader; in the data active = inhibition above about 52%; also: 0 = median of the neutral control wells
Mtb BioA inh – M. tuberculosis BioA enzyme inhibitors, primary screen, biochemical, plate reader, single point, HTS. purified M. tuberculosis BioA enzyme. inhibition, % at 9.99 µM. 360,000 tested, 0.096% active. 7,8-diaminopelargonic acid synthase BioA (Mycobacterium tuberculosis); in the data active = inhibition above about 40%
Mtb hypoxia rep – PubChem AID 1159583 | M. tuberculosis hypoxia-regulated fluorescent reporter, fluorescence | fluorescence inhibition, % (test concentration not listed) | 300,000 tested, 0.1% active; in the data active = fluorescence inhibition mostly above about 23%, no sharp cut-off; inactive = mostly below about 17%
Starred values were filed as active, the others as inactive; i = inactive; . = not tested or not shown; ! = not confirmed by another sample. Compounds with a hit are over-represented: about 1% of the library has one in this group of screens.

SMILES	FadD28 FP inh	PriA SSB inh	TcdB inh	PrP 5UTR inh	Mtb BioA inh	Mtb hypoxia rep
Cc1cccc(OCC(=O)N/N=C\c2cn(C)c3ccccc23)c1	41.1*	.	-0.2	-42.6	0.4	.
COc1ccccc1NC(=O)c1ccc(NC(=O)CN2CCCC2)cc1	-2.1	46.7*	1.3	-30.9	1.4	10.6
CCN1/C(=C2\OC(=S)N(C)C2=O)C=Cc2ccccc21	1.6	1.7	10.8*	22.0	-2.4	13.4
COc1cc(OC)c2c(-c3ccccc3)cc(=O)oc2c1C(CC(=O)N1CCOCC1)c1ccc(N(C)C)cc1 (stereo unspecified)	2.8	41.8*	-0.2	5.6	-0.3	20.5
COc1ccc(-n2nc([N+](=O)[O-])c(=NCCc3ccc(Cl)cc3)n2O)cc1	-3.8	22.4	0.9	-26.4	-0.8	-3.4
O=C(COc1ccccc1)NCC(=O)NN=Cc1cccs1	.	3.9	.	.	.	8.1
FC(F)(F)c1cc(CCN2CCNC[C@H]2Cc2cccc3ccccc23)cc(C(F)(F)F)c1	-25.7	14.5	10.6*	-1.2	-1.9	.
Cn1c(SCC(=O)c2ccccc2)nnc1-c1cnccn1	-3.5	-1.0	.	-44.3	2.6	6.8
COc1ccc(C2=Nn3c(nnc3-c3ccccn3)SC2)cc1OC	-0.6	83.1*	.	16.8	4.2	6.9
CC(=O)CC(=O)Nc1cccc2c1CCCC2	-2.2	-20.9	4.4	-4.1	0.0	.
O=C(O)c1c(C(=O)O)c(-c2ccc(Br)cc2)n2c1CSC2	12.6*	-1.0	0.6	-19.0	0.4	.
Cc1ccc(OCCNc2cc(N3CCN(CCO)CC3)ccc2[N+](=O)[O-])cc1C	-22.0	55.2*	.	-11.5	.	-1.6
CCN1/C(=C2\OC(=S)N(C)C2=O)Sc2ccccc21	1.2	-16.0	.	-46.1	-2.7	3.2
Nc1ccc2nc(CCCCCCCCc3nc4ccc(N)cc4[nH]3)[nH]c2c1	-3.3	48.7*	-3.8	-29.1	.	3.8
Cc1ccc(NCc2ccc(O)c3ncccc23)cc1C	0.6	40.9*	1.2	-24.7	-0.1	-6.6
COC(=O)CS[C@H]1CCN(C(=O)c2ccc(C(=O)OC)cc2)C1	.	-7.0	.	.	.	.
COc1ccc(S(=O)(=O)NCCNc2cc(Nc3ccccn3)nc(C)n2)cc1OC	.	-10.0	.	.	.	.
COc1cc(/C=C2/C(=O)NN(c3ccc(Cl)cc3)C2=O)ccc1OC(=O)c1ccco1	9.3*	5.8	-0.5	-15.2	.	4.9
CCNC(=O)CSc1nc2ccccc2c(=O)n1-c1cc(OC)ccc1OC	-1.4	1.1	.	0.7	2.9	-0.5
CN1C(=O)c2cccc(NC(=O)C3CCCN(S(C)(=O)=O)C3)c2C1=O (stereo unspecified)	.	-24.0	.	.	.	.
N#Cc1c(N2CCCC(O)C2)nc(N)c2c(N)nc3c(c12)CC(=O)N3C12CC3CC(CC(C3)C1)C2 (stereo unspecified)	24.8*	62.6*	.	5.6	-3.7	9.2
CS(=O)(=O)N1CC(C(=O)N2CCN(C(=O)c3ccco3)CC2)C1	.	80.0*	.	.	.	.
C[C@H]1CN([C@@H](C)CO)C(=O)Cc2cc(NC(=O)Nc3ccc4c(c3)OCO4)ccc2O[C@H]1CN(C)Cc1ccc(C(=O)O)cc1	.	.	-0.3	.	-0.7	.
CCOC(=O)C1=CC(=C2C(=O)N(CC)C(=S)N(CC)C2=O)c2ccccc2O1	.	-1.8	-0.6	.	.	11.7
Cc1cccc2sc(NNC(=O)c3ccc(S(=O)(=O)N4CCc5ccccc5C4)cc3)nc12	2.8	-5.1	1.0	7.8	-0.9	3.5
SMILES	FadD28 FP inh	PriA SSB inh	TcdB inh	PrP 5UTR inh	Mtb BioA inh	Mtb hypoxia rep
O=C1NC(=S)SC1=Cc1cc(Br)ccc1O	11.6*	6.6	0.8	-1.1	.	9.7
CN1CCN(c2ccc([N+](=O)[O-])c(N3CCCC3)c2)CC1	.	57.9*	.	.	.	.
O=[N+]([O-])c1ccc(N2CCCCC2)c2ncccc12	-2.3	51.4*	1.5	-33.9	0.8	-0.6
CCOc1ccc(/C=N/n2nnnc2N)cc1O	-1.0	i	19.0*	-0.4	0.9	.
CCCCCc1cc(=O)oc2c(C(CCN3CCCCC3)c3ccc4c(c3)OCO4)c(OC)cc(OC)c12 (stereo unspecified)	-10.3	41.5*	2.8	0.2	-1.0	.
CC(=O)NC(C)c1nc2ccccc2n1CC(=O)N1C(C)CCCC1C (stereo unspecified)	-1.6	10.9	0.2	-18.3	.	2.6
COc1cccc(NC(=O)CSc2ccc(-c3ccccn3)nn2)c1	.	76.1*	.	.	.	.
O=Cc1ccc(O)c2ncccc12	-1.2	93.8*	.	11.7	-0.3	10.1
CCCN1CCCc2cc(CCNS(=O)(=O)c3ccccc3F)ccc21	.	50.0*	.	.	.	.
O=c1c(SCc2cccc([N+](=O)[O-])c2)nccn1-c1ccc(F)cc1	.	40.0*	.	.	.	.
Cc1ccc(NC(=O)C(C)Oc2cccc(Br)c2)c([N+](=O)[O-])c1 (stereo unspecified)	.	49.0*	.	.	.	.
COc1ccc(NC(=O)CSc2ncc(S(=O)(=O)c3ccc(C)cc3C)c(=O)[nH]2)cc1Cl	.	-12.0	.	.	.	.
O=C(O)c1ccccc1N=Nc1c(O)[nH]c(=O)[nH]c1=O	-2.2	-5.4	0.8	-31.6	9.5	6.8
Cc1ccc(NC(=O)N(CCCCN2C(=O)c3ccccc3C2=O)c2ccc(C)cc2)cc1	.	-10.0	.	.	.	.
O=C(COc1ccccc1)Nc1ccccc1C(=O)NCc1ccco1	0.3	11.8	.	-33.4	.	13.4
C=CCn1c(C)cc(C(=O)COC(=O)c2ccc(N)c([N+](=O)[O-])c2)c1C	-3.5	8.9	-1.0	-110.2	.	-0.4
CCn1c(C)cc(/C=C2\NC(=O)N(CC(=O)Nc3cccc(C)c3)C2=O)c1C	10.3*	-4.2	.	-22.9	-2.5	5.9
COc1ccc(S(=O)(=O)Nc2ccc3c(c2)C(=O)N([C@H](C)CO)C[C@H](C)[C@@H](CN(C)S(=O)(=O)c2ccc(F)cc2)OCCCC[C@@H](C)O3)cc1	.	.	-0.4	.	-1.3	.
Cc1cc(C(=O)CN2C(=O)c3ccccc3S2(=O)=O)c(C)n1-c1ccccc1	-2.0	2.4	.	56.9	-4.4	.
COc1ccc(Cn2ccnc2SCC(=O)Nc2cccc(NC(C)=O)c2)cc1	1.9	5.1	1.3	-30.5	.	3.4
CCOc1ccc(OCC)c(S(=O)(=O)N2CCC(C)CC2)c1	-2.7	-33.4	6.9	.	-0.1	6.2
CCCCCCCn1c(C)nnc1-c1cnn(C)c1N	0.4	1.4	-0.6	-24.2	.	-8.5
O=C(NCCc1ccccc1)N1CCC(Oc2cnccn2)CC1	.	-11.0	.	.	.	.
Cc1csc2nc(CNS(=O)(=O)c3ccc4c(c3)OCCO4)cn12	-2.0	-17.0	1.4	-15.2	-1.2	-4.0
O=C(Nc1nc2ccc(SC(F)F)cc2s1)c1ccc(NS(=O)(=O)c2ccc(F)c(F)c2)cc1	17.1*	4.3	-0.5	-61.1	1.4	3.1
COc1ccccc1NC(=O)C1CCOC1=O (stereo unspecified)	-1.1	4.4	1.1	.	0.0	4.2
Cc1cccc(C)c1OCc1cc(C(=O)N2CCN(c3ccccn3)CC2)no1	-0.6	-15.4	0.8	-30.2	-0.1	3.9
O=C1C=C(N2CC2)c2ccccc2C1=O	8.9*	.	-1.4	.	-0.5	.
CN(C)CCCN(C(=O)c1ccco1)c1nc2c(F)cccc2s1	-1.0	-4.4	0.2	-16.0	.	-5.7
Cc1ccc(-c2nc3cc(N)ccc3o2)c(C)c1	-3.3	-8.3	.	-33.4	1.1	-8.7
